Reference: PubChem BioAssay (NCATS)
Results filed as inconclusive are left out. Activity calls are given as the source filed them. Calls come from the whole dose curve; as a rule, active = well fitted inhibition curve with a large enough effect; inconclusive = small, poorly fitted or top-dose-only effect; inactive = no such curve, though single readings can be large or run the other way.

Assay: qHTS Screen of the MIPE 4.0 Collection Against Ewings Sarcoma (TC71) (AID 1259253); note: nearly all actives have a fitted effect of over 40% in size
Settings: TC71 Ewing sarcoma viability, CellTiter-Glo, 48 h; series mostly up to 45.8 µM
Method in brief: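 Dose series incubated 48 h with cells in RPMI plus 5% FBS, glutamine and penicillin/streptomycin; cell viability then quantified via CellTiter-Glo.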
Potency is the fitted concentration of half-maximal effect.

Structure (SMILES) | Potency
COc1cc2c(NC3CCN(C(C)C)CC3)nc(C3CCCCC3)nc2cc1OCCCN1CCCC1 | 7.43 µM (active)
Cc1cc(N2CCOCC2)cc2[nH]c(-c3c(NC[C@@H](O)c4cccc(Cl)c4)cc[nH]c3=O)nc12 | 0.59 µM (active)
CNC(=O)c1ccc(-c2cnc3ncc(Cc4ccc5ncccc5c4)n3n2)cc1F | inactive
C=CC(=O)Nc1cccc(Oc2nc(Nc3ccc(N4CCN(C)CC4)cc3)ncc2Cl)c1 | 14.8 µM (active)
O=C(Cc1ccc(-c2ccc(OCCN3CCOCC3)cc2)cn1)NCc1ccccc1 | 0.0372 µM (active)
Clc1cccc(-n2nnnc2NCc2ccccc2Oc2ccccn2)c1Cl | inactive
COc1cccc2c(NCc3ccccc3)nc(-n3c(N)nc4ccccc43)nc12 | 8.33 µM (active)
Nc1ncnc2c1c(-c1cccc(OCc3ccccc3)c1)cn2C1CC(CN2CCCC2)C1 (centres undefined) | 5.26 µM (active)
Cc1c(CN2CCN(S(C)(=O)=O)CC2)sc2c(N3CCOCC3)nc(-c3cnc(N)nc3)nc12 | 0.0662 µM (active)
O=C1CCC[C@@H]2[C@H]3CCC[N+]4([O-])CCC[C@@H](CN12)[C@@H]34 (some centres undefined) | inactive
NC(=O)c1cccc2cn(-c3ccc([C@@H]4CCCNC4)cc3)nc12 | 3.72 µM (active)
COc1cccc(Nc2c(C(N)=O)cnc3c(C)cc(S(=O)(=O)c4cccc(C(=O)N(C)C)c4)cc23)c1 | inactive
O=c1c2ccccc2nc2n1CCc1c-2[nH]c2ccccc12 | inactive
COC(=O)C1=C(C)NC(C)=C(C(=O)OCCN2CCN(C(c3ccccc3)c3ccccc3)CC2)C1c1cccc([N+](=O)[O-])c1 (centres undefined) | inactive
